Test results reported in PubChem BioAssay (NCI).
About 83,000 compounds went through this panel and 20% of them were active in at least one assay; those are over-represented in the sample as a whole.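 Step 1: grow cells in 96-well plates. Step 2: add test compound at a single concentration. Step 3: incubate 48 h. Step 4: record percent growth.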 A number with no mark means an inactive call. Activity calls are given as the source filed them. How the source made its calls: active means growth percent below 10; inactive means the rest.

System: SK-MEL-5 melanoma
Experiment: NCI-60 one-dose screen, 48 h (100 = growth as untreated, 0 = no growth, -100 = all killed)
Details: 10 µM unless noted

Compound	growth
O=C(N=c1n(-c2ccccc2)nc2n1CCN2C1=NCCN1C(=O)c1ccc(Cl)cc1)c1ccc(Cl)cc1	70.9%
CC1=CC[C@@H]2C(C)(C)[C@@H](O)CC[C@@]2(C)[C@@H]1COc1ccc2ccc(=O)oc2c1	28.7%
CSc1nc2sc3cc(Cl)c(Cl)cc3n2c(=N)c1C#N	86.4%
COc1ccc(C(=O)CCC(=O)O)cc1	99.8%
O=C(CCNCc1ccccc1)c1ccccc1	99%
NC(=O)CC1C=CCC1 (centres undefined)	99.5%
CCNc1cc2c(cc1Br)-c1ccccc1C2=O	95.2%
O=C(O)c1cn(C2CC2)c2cc(N3CCN(Cc4c(O)ccc5ccccc45)CC3)c(F)cc2c1=O	58.4%
CCOC(=O)COc1ccc2c(c1)O/C(=C\c1ccc(O)cc1)C2=O	102%
Nc1cc(NN=C(c2ccc(O)cc2)c2ccc(O)cc2)c([N+](=O)[O-])cc1[N+](=O)[O-]	-85.4% (active)
CCCCCCNC(=O)Nc1ncnc2c1ncn2-c1ccccc1	98.3%
C[C@]12CCc3c(ccc4cc(O)ccc34)[C@@H]1CC[C@H]2O	101%
Nc1nc(Nc2ccccc2)c2ncn(Cc3ccc4c(c3)OCO4)c2n1	21.4%
COc1ccc(OC)c(NC=O)c1	110%
Fc1cc2[nH]ncc2c2c3c(c(-c4cn[nH]c4)nc12)CCCC3	-69.4% (active)
CCN(CC)CCCCCCNc1cccc2cc(Br)cnc12	94.7%
O=C(CSc1nc2ccc([N+](=O)[O-])cc2[nH]1)Nc1cccc(Cl)c1	0.349% (active)
CCN(CC)CCCOc1ccc2c(c1)O/C(=C\c1cccc(OC)c1)C2=O	91.2%
CC1(C)C(=O)/C(=C\c2ccco2)C[C@]2(C)[C@H]3CC=C4[C@@H]5C[C@](C)(C(=O)O)CC[C@]5(C)CC[C@@]4(C)[C@]3(C)CC[C@@H]12	-72.7% [100 µM] (active)
C=C(C)[C@@H]1CC[C@]2(C(=O)NCCCCCCN(CCCN)CCCN)CC[C@]3(C)[C@H](CC[C@@H]4[C@@]5(C)CC[C@H](OCCCN)C(C)(C)[C@@H]5CC[C@]43C)[C@@H]12	85.9% [100 µM]
C=C(C)[C@@H]1CC[C@]2(COC(=O)c3ccccc3C(=O)O)CC[C@]3(C)[C@H](CC[C@@H]4[C@@]5(C)CC[C@H](OC(=O)c6ccccc6C(=O)O)C(C)(C)[C@@H]5CC[C@]43C)[C@@H]12	11.9% [100 µM]
COc1ccc2c(c1)c(-c1noc(-c3cn(C)c4ncc(F)cc34)n1)cn2C	74.8%
c1ccc(-c2nnc(-c3c[nH]c4ncccc34)s2)cc1	91.6%
O=C1COCCN1c1ccc(NCc2cn(Cc3ccc(F)cc3)c3ccccc23)cc1	27.3%
CC(=O)Nc1ccc2nc3ccc(NC(C)=O)cc3[n+](-c3ccccc3)c2c1	96.3%
CCCCNC(=O)NS(=O)(=O)Cc1ccccc1	107%

System: UACC-62 melanoma
Experiment: as above
Details: 10 µM unless noted

Compound	growth
NC1=NC(=O)NC1(c1ccccc1)c1ccccc1	101%
N#C/C(C(=O)c1ccccc1)=C1/C(=O)Nc2ccccc21	94.6%
CN(Cc1cccc(C(F)(F)F)c1)C(=O)[C@@H](CC(=O)N1CCC(N2CCCCC2)CC1)N1C(=O)[C@@H](N2C(=O)OC[C@@H]2c2ccccc2)[C@H]1/C=C/c1ccccc1	96.2%
CCOc1ccc(S(=O)(=O)Nc2ccc3c(c2)N(S(=O)(=O)CC)CCC3)cc1	64.8%
CCOC(=O)C(=Cc1ccccc1[N+](=O)[O-])C(=O)OCC	32.3%
COc1cc(/C=C/C(=O)/C=C/c2ccc(-n3ccnc3C)cc2)ccc1O	95.1%
CCOC(=O)CC(c1ccccc1)C(C#N)c1ccccc1 (centres undefined)	97.3%
Cc1ccc(C2=C/C(=C/c3ccc(Br)cc3)C(=O)N2CCc2ccc(S(N)(=O)=O)cc2)cc1	78.7%
Cc1ccc(NC(=O)N[C@@H](Cc2cc(F)cc(F)c2)C(=O)N[C@@H]2C(=O)N3CCC[C@H]3C(=O)N3CCCC[C@H]3C(=O)N[C@@H](C)C(=O)N3C[C@H](C)C[C@H]3C(=O)O[C@H]2C)cc1	25.8%
C=C(C)[C@@H]1CC[C@]2(C)[C@H](CC[C@@H]3[C@@H]([C@@](C)(O)CCC=C(C)C)CC[C@]32C)[C@@]1(C)CCC(=O)O	-75.3% [100 µM] (active)
C=CCCCCCCCCC(=O)OC(C)C	105%
O=C1Nc2ccccc2/C1=C/C(=O)c1ccc(N2CCCCC2)cc1	68.6%
O=C(N=c1n(-c2ccccc2)nc2n1CCN2C1=NCCN1C(=O)c1ccc(Cl)cc1)c1ccc(Cl)cc1	73.6%
CC1=CC[C@@H]2C(C)(C)[C@@H](O)CC[C@@]2(C)[C@@H]1COc1ccc2ccc(=O)oc2c1	22.9%
CSc1nc2sc3cc(Cl)c(Cl)cc3n2c(=N)c1C#N	82.2%
COc1ccc(C(=O)CCC(=O)O)cc1	99.7%
O=C(CCNCc1ccccc1)c1ccccc1	97.5%
NC(=O)CC1C=CCC1 (centres undefined)	101%
CCNc1cc2c(cc1Br)-c1ccccc1C2=O	86.9%

Compound	growth
O=C(O)c1cn(C2CC2)c2cc(N3CCN(Cc4c(O)ccc5ccccc45)CC3)c(F)cc2c1=O	38.8%
CCOC(=O)COc1ccc2c(c1)O/C(=C\c1ccc(O)cc1)C2=O	98.9%
Nc1cc(NN=C(c2ccc(O)cc2)c2ccc(O)cc2)c([N+](=O)[O-])cc1[N+](=O)[O-]	42.3%
CCCCCCNC(=O)Nc1ncnc2c1ncn2-c1ccccc1	97.6%
C[C@]12CCc3c(ccc4cc(O)ccc34)[C@@H]1CC[C@H]2O	61.4%
Nc1nc(Nc2ccccc2)c2ncn(Cc3ccc4c(c3)OCO4)c2n1	41.3%
COc1ccc(OC)c(NC=O)c1	99.7%
Fc1cc2[nH]ncc2c2c3c(c(-c4cn[nH]c4)nc12)CCCC3	-48% (active)
CCN(CC)CCCCCCNc1cccc2cc(Br)cnc12	113%
O=C(CSc1nc2ccc([N+](=O)[O-])cc2[nH]1)Nc1cccc(Cl)c1	8.24% (active)
CCN(CC)CCCOc1ccc2c(c1)O/C(=C\c1cccc(OC)c1)C2=O	95.6%
CC1(C)C(=O)/C(=C\c2ccco2)C[C@]2(C)[C@H]3CC=C4[C@@H]5C[C@](C)(C(=O)O)CC[C@]5(C)CC[C@@]4(C)[C@]3(C)CC[C@@H]12	-83.7% [100 µM] (active)
C=C(C)[C@@H]1CC[C@]2(C(=O)NCCCCCCN(CCCN)CCCN)CC[C@]3(C)[C@H](CC[C@@H]4[C@@]5(C)CC[C@H](OCCCN)C(C)(C)[C@@H]5CC[C@]43C)[C@@H]12	120% [100 µM]
C=C(C)[C@@H]1CC[C@]2(COC(=O)c3ccccc3C(=O)O)CC[C@]3(C)[C@H](CC[C@@H]4[C@@]5(C)CC[C@H](OC(=O)c6ccccc6C(=O)O)C(C)(C)[C@@H]5CC[C@]43C)[C@@H]12	-18.7% [100 µM] (active)
COc1ccc2c(c1)c(-c1noc(-c3cn(C)c4ncc(F)cc34)n1)cn2C	83.9%
c1ccc(-c2nnc(-c3c[nH]c4ncccc34)s2)cc1	81.2%
O=C1COCCN1c1ccc(NCc2cn(Cc3ccc(F)cc3)c3ccccc23)cc1	-65.8% (active)
CC(=O)Nc1ccc2nc3ccc(NC(C)=O)cc3[n+](-c3ccccc3)c2c1	103%
CCCCNC(=O)NS(=O)(=O)Cc1ccccc1	104%
